Where “and” joins values, the source holds several entries; their conditions need not be identical. Equal entries are not always repeated. Calls of active or inactive are those of the source.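 Rule for the calls, unless noted: active = compounds whose cell count with miR-34 switched on is under 0.7 times the count with it off; inactive = the rest.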
Key:
[1] = viability loss with induced miR-34 in A549 – imaging, A549 dox-inducible miR-34, nuclei and caspase counts, primary screen (AID 1347080); conditions: A549 miR-34 inducible, Hoechst nuclei count, 48 h
[2] = MELAS cybrid and Rieske KO viability enhancers – cell-based, MELAS cybrids, Rieske KO mouse fibroblasts, CellTiter-Glo, primary screen (AID 1508586;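 active = mean z-score across replicates of 1.96 or higher in either the MELAS or the Rieske mutant cell line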;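 note: z relative to plate mean and SD of compound and empty wells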); conditions: low glucose
[3] = biological target: NAD(+) hydrolase SARM1 (Homo sapiens) (UniProt Q6SZW1); assay: blocking NAD cleavage by SARM1 SAM-TIR – cell lysate, NAD-Glo luminescence (AID 1508614;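 active = compound whose remaining NAD level is above about 45 nM, limit read from the data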;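 note: higher remaining NAD means stronger inhibition of SARM1 NADase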); conditions: SAM-TIR HEK293T lysate NADase, at 1 µM, stronger effect = higher value
Sequence of NAD(+) hydrolase SARM1 (Homo sapiens) (Q6SZW1 whole entry, looked up, the tested form may be a part): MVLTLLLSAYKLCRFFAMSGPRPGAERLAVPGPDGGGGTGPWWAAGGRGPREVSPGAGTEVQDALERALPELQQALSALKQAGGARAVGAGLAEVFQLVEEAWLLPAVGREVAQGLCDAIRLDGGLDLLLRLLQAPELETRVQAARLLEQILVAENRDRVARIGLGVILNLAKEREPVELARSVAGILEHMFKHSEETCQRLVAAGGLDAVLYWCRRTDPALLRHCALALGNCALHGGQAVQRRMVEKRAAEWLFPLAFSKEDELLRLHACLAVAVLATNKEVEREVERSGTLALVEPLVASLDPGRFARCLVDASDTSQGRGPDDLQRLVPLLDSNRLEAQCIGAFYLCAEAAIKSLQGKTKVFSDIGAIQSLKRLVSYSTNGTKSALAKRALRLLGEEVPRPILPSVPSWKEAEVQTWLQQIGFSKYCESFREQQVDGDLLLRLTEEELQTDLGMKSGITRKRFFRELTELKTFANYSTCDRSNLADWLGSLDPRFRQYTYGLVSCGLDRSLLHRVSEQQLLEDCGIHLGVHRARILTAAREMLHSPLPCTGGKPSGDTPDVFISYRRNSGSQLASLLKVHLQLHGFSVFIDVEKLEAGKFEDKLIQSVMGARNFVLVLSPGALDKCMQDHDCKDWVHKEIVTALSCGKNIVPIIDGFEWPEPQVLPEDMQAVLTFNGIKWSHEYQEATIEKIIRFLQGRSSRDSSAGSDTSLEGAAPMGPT

[4] = biological target: Mitogen-activated protein kinase 7 (Homo sapiens) (UniProt Q13164); assay: Gal4-ERK5 driven luciferase induction – cell-based, HTS, primary screen (AID 1508626;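 active = luciferase signal above three times the same-plate solvent-only control wells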;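 note: luciferase driven by Gal4-ERK5 fusion binding five Gal4 sites before minimal TATA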); conditions: HeLa Gal4-ERK5 transactivation, 18 h, at 5 µM, stronger effect = higher value
Sequence of Mitogen-activated protein kinase 7 (Homo sapiens) (Q13164 whole entry, looked up, the tested form may be a part): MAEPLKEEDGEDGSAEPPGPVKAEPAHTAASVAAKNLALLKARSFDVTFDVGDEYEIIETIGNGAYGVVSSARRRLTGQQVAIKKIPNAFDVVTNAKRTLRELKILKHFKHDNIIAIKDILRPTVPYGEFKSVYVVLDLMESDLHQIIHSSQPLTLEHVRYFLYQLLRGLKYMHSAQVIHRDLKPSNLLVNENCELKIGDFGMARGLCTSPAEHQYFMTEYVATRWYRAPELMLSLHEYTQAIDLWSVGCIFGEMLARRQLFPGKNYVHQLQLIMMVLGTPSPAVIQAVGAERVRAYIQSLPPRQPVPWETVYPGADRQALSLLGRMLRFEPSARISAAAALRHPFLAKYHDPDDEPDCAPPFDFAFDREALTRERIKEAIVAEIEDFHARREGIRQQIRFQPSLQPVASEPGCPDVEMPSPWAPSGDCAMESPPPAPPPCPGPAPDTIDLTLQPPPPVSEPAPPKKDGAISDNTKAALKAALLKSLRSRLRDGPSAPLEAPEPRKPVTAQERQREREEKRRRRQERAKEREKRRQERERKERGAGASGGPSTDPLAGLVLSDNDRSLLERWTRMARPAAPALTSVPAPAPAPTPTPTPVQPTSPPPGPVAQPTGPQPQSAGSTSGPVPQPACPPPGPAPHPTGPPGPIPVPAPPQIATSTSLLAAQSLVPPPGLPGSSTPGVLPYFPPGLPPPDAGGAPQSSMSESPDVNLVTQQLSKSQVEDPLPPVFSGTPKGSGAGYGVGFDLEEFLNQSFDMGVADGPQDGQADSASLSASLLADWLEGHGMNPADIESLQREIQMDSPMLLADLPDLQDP

[5] = galactose survival enhancers in mitochondrial complex I cybrids – cell-based, galactose medium, ATP luminescence, primary screen (AID 1645843;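 active = z-score of at least 1.8 in each of two replicates, scored against plate mean and spread of sample wells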;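 note: positive z means more ATP and so rescue of galactose-driven cybrid death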); conditions: complex I mutant cybrid cells, 72 h, stronger effect = higher value
[6] = stronger effect = lower value, cell number ratio, induced over uninduced
[7] = measured here: relative caspase fold change +Dox/-Dox
[8] = measured here: total cells with miR-34 induction, stronger effect = lower value
[9] = measured here: total cells without miR-34 induction
[10] = MELAS cybrid survival, CellTiter-Glo 48 h, stronger effect = higher value
[11] = Rieske KO mouse fibroblast survival, CellTiter-Glo 72 h

Compound	fold change [1, 6]	fold change [1, 7]	cell count [1, 8]	cell count [1, 9]	z-score [2, 10]	z-score [2, 11]	remaining NAD [3]	luciferase signal [4]	z-score [5]
O=c1ccc2ccccc2o1	0.91 (inactive) and 0.88 (inactive)	0.575 and 1.07	7780 and 10900	8550 and 12300	-0.266 (inactive)	-0.22	10 nM (inactive)	48 AU (inactive)	
CC(=O)[C@@]1(O)CC[C@H]2[C@@H]3C[C@H](C)C4=CC(=O)C=C[C@]4(C)[C@@]3(F)[C@@H](O)C[C@@]21C	0.84 (inactive)	1.39	6290	7490	-0.955 (inactive)	0.456	10 nM (inactive)	76 AU (inactive)	
O=C(O)c1ccccc1O	0.935 (inactive) and 0.936 (inactive)	0.622 and 2.5	8100 and 11600	8660 and 12400	-0.0591 (inactive)	-0.159	10 nM (inactive)	24 AU (inactive)	
CCCCC1C(=O)N(c2ccccc2)N(c2ccc(O)cc2)C1=O (stereo not drawn)	0.952 (inactive) and 0.848 (inactive)	0.53 and 1.48	8300 and 10300	8720 and 12100	-1.46 (inactive)	-1.25	10 nM (inactive)	144 AU (inactive)	
CCN(CC)Cc1cc(Nc2ccnc3cc(Cl)ccc23)ccc1O	0.891 (inactive)	1.28	7140	8010	0.684 (inactive)	0.737	10 nM (inactive)	60 AU (inactive)	
O=C1c2ccccc2C(=O)C1c1ccccc1	0.851 (inactive) and 1.01 (inactive) and 0.873 (inactive)	1.04 and 0.811 and 1.49	8760 and 1750 and 10200	10300 and 1740 and 11700	-0.152 (inactive) and 0.54 (inactive)	-0.0639 and -0.0998	10 nM (inactive)	52 AU (inactive)	
COc1ccc(C(=O)c2ccccc2)c(O)c1	0.864 (inactive) and 0.859 (inactive)	1.19 and 0.952	7820 and 11100	9050 and 12900	-0.0705 (inactive)	-1.09	10 nM (inactive)	36 AU (inactive)	
NC(=O)NC1NC(=O)NC1=O (stereo not drawn)	0.95 (inactive) and 0.875 (inactive)	1.05 and 3.99	8140 and 12000	8570 and 13800	-0.771 (inactive)	0.175	10 nM (inactive)	72 AU (inactive)	
OC(CCN1CCCCC1)(c1ccccc1)c1ccccc1	0.941 (inactive)	1.61	9230	9810	-1.04 (inactive)	-0.829	10 nM (inactive)	36 AU (inactive)	
COc1cc2c3cc1Oc1cc(ccc1O)C[C@@H]1c4c(cc(OC)c(O)c4Oc4ccc(cc4)C[C@@H]3N(C)CC2)CC[N+]1(C)C	0.869 (inactive) and 0.934 (inactive)	2.84 and 1.19	11500 and 10000	13300 and 10700	-0.392 (inactive)	-0.225	10 nM (inactive)	32 AU (inactive)	0.605 (inactive)
NS(=O)(=O)c1cc2c(cc1Cl)NC(CSCc1ccccc1)=NS2(=O)=O	0.856 (inactive) and 0.772 (inactive)	1.39 and 1.03	8870 and 9840	10400 and 12800	0.425 (inactive)	-0.312	10 nM (inactive)	88 AU (inactive)	
COc1cc2c(cc1OC)C(=O)C(CC1CCN(Cc3ccccc3)CC1)C2 (stereo not drawn)	0.863 (inactive) and 0.884 (inactive)	1.25 and 2.01	8000 and 11200	9270 and 12700	1.84 (inactive)	0.641	10 nM (inactive)	32 AU (inactive)	-0.225 (inactive)
C[C@@](Cc1ccc(O)c(O)c1)(NN)C(=O)O	0.855 (inactive) and 0.878 (inactive) and 0.94 (inactive)	1.15 and 0.758 and 1.14	8030 and 8200 and 9200	9400 and 9340 and 9790	-0.318 (inactive) and -0.0378 (inactive) and 0.282 (inactive)	0.573 and -0.159 and -0.894	10 nM (inactive)	56 AU (inactive)	1.23 (inactive) and -0.53 (inactive)
Cc1ccsc1/C=C/C1=NCCCN1C	0.892 (inactive) and 0.795 (inactive)	1.23 and 5.32	8120 and 10200	9110 and 12800	-0.598 (inactive)	0.242	10 nM (inactive)	88 AU (inactive)	
COc1cnc(NS(=O)(=O)c2ccc(N)cc2)nc1	0.943 (inactive) and 0.91 (inactive) and 0.881 (inactive)	1.15 and 0.841 and 2.64	9880 and 7410 and 11400	10500 and 8140 and 12900	-0.122 (inactive) and -0.879 (inactive)	-1.17 and -0.837	10 nM (inactive)	40 AU (inactive)	

Reference: PubChem BioAssay
